The test system of assay [1] is Plasmodium falciparum Sir2 (PF13_0152, Sir2A). Put plainly: Plasmodium falciparum Sir2A binding compounds – biochemical, small-molecule microarray, 635 nm fluorescence, primary screen (AID 1098).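 Further: score merges spot fluorescence intensity with its signal-to-noise ratio.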 Particulars: fluorescence 635 nm, higher = more signal.
Assay [2] in a line: probe aDKK1 binding to arrayed compounds – biochemical, biotinylated probe, 635/667 nm fluorescence, primary screen (AID 1099).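 Further: score merges 667nm spot fluorescence with signal to noise across triplicate slides.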 The note with it: small-molecule microarray, higher = more signal.
Assay [3] in a line: probe aCHRDL2 binding to arrayed compounds – biochemical, biotinylated probe, 635/667 nm fluorescence, primary screen (AID 1100). Particulars: small-molecule microarray, higher = more signal.
A short description of assay [4]: change in splice reporter luminescence, either direction, cell-based, HEK293, spliceosome inhibition project, primary screen (AID 1101).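 Further: HEK293 cells carrying a splicing-competent luciferase reporter gene; test concentration not given here.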 Particulars: HEK293 splicing luciferase reporter, 24 h, higher = more signal, called active from +8 up or from −8 down. In general terms: Reporter assays use an easily measured gene product as a stand-in for the process of interest.

Assay [5] has as its target Fibroblast growth factor 10 (Homo sapiens) (UniProt O15520). The assay can be described thus: compounds binding fibroblast growth factor 10 – biochemical, small-molecule microarray, 635 nm fluorescence, primary screen (AID 1102). The note with it: FGF10 binding, fluorescence 635 nm, higher = more signal.
Assay [6] concerns glycogen synthase kinase-3 (GSK3A per assay name; protocol says GSK3B). Put plainly: compounds binding glycogen synthase kinase-3 – biochemical, small-molecule microarray, 635 nm fluorescence, GSK3A, primary screen (AID 1103). Further: the record names both GSK3A and GSK3B. Particulars: fluorescence 635 nm, higher = more signal.
Assay [7] has as its target Epidermal growth factor receptor (Homo sapiens) (UniProt P00533). Put plainly: compounds binding epidermal growth factor receptor – biochemical, small-molecule microarray, 635 nm fluorescence, primary screen (AID 1104).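 Further: score merges 667 nm emission intensity with spot signal to noise over triplicate slides.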 Particulars: EGFR binding, higher = more signal.
Assay [8] addresses Follistatin-related protein 3 (Homo sapiens) (UniProt O95633). Put plainly: compounds binding follistatin-related protein 3 – biochemical, small-molecule microarray, 635 nm fluorescence, primary screen (AID 1105).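 Further: score merges emission near 667 nm and signal to noise per printed spot across three slides.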 Particulars: FSTL3 binding, higher = more signal.
Assay [9] concerns the target Dickkopf-related protein 1 (Homo sapiens) (UniProt O94907). The assay can be described thus: small molecules binding DKK1 protein – biochemical, small-molecule microarray, 635 nm fluorescence scan, primary screen (AID 1106).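 Further: score merges emission near 667 nm with signal to noise over three replicate slides.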 Particulars: higher = more signal.
Assay [10] deals with Inhibin beta A chain (activin A). The assay can be described thus: small molecules binding activin A – biochemical, small-molecule microarray, 635 nm fluorescence scan, primary screen (AID 1107).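 Further: mouse activin A protein probed at 4.33 µg/mL on printed slides; score merges bound-protein fluorescence near 667 nm with spot signal-to-noise.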 The note with it: INHBA, higher = more signal.
Assay [11] deals with Human papillomavirus type 1a protein E7 (residues 44-93). The assay can be described thus: small molecules binding HPV E7 44-93 – biochemical, small-molecule microarray, residues 44-93, 635 nm fluorescence, primary screen (AID 1108).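 Further: E7 fragment applied at 1 µg/mL in TBST for 1 h at 4 C; score combines spot fluorescence with its signal to noise ratio.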 Particulars: fluorescence 635 nm, higher = more signal.
The nature of assay [12]: hepatitis C replication reporter changes, two-sided – Huh7 cells, luciferase reporter, HCV replication inhibitor project, primary screen (AID 1109).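 Further: huh7 hepatoma cells harbouring a luciferase neomycin HCV replicon reporter; luciferase luminescence as measure of HCV replicon replication; test concentration not given here.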 The note with it: Huh7 HCV replicon luciferase reporter, 48 h; higher = more signal.
Assay [13] deals with Left-right determination factor 2 (Homo sapiens) (UniProt O00292). The assay can be described thus: small molecules binding LEFTY2 protein – biochemical, small-molecule microarray, 635 nm fluorescence scan, primary screen (AID 1110). The note with it: higher = more signal.
Assay [14] addresses Calmodulin-1 (Homo sapiens) (UniProt P0DP23). Put plainly: small molecules binding calmodulin-1 with EGTA – biochemical, small-molecule microarray, Cy5-labelled CALM1, profiling panel (AID 1111).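 Further: labelled calmodulin applied in Tris saline Tween buffer holding calcium plus EGTA and DTT.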 Particulars: Cy5-CALM1 binding fluorescence, higher = more signal.
For assay [15] the target is unchanged. The assay can be described thus: small molecules binding Ca-loaded calmodulin-1 – biochemical, small-molecule microarray, Cy5-labelled CALM1, plus calcium, artefact control for SMM control-protein annotation, profiling panel (AID 1112).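 Further: score merges spot fluorescence with signal to noise from triplicate slides.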 The note with it: Cy5-CALM1 binding fluorescence, higher = more signal.
Assay [16] in a line: probe aWnt5a binding to arrayed compounds – biochemical, biotinylated probe, 635/667 nm fluorescence, primary screen (AID 1113).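 Further: score merges 667 nm fluorescence intensity with signal-to-noise per printed feature.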 The note with it: small-molecule microarray, higher = more signal.
Assay [17] is described as follows: probe aShh binding to arrayed compounds – biochemical, biotinylated probe, 635/667 nm fluorescence, primary screen (AID 1114).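 Further: probe is biotin-labelled aShh protein from a stem cell growth factor screen; measures binding of labelled protein to compounds printed on the slide; score merges feature fluorescence at 667 nm with signal-to-noise.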 The note with it: small-molecule microarray, higher = more signal.
The nature of assay [18]: probe aNog binding to arrayed compounds – biochemical, biotinylated probe, 635/667 nm fluorescence, primary screen (AID 1115).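 Further: probe is biotinylated aNog protein used at 0.15 µg/mL for 1 h at 4 C; z-score combines 667 nm fluorescence of each spot with its signal to noise.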 Particulars: small-molecule microarray, higher = more signal.
Assay [19] concerns the target Torsin-1A-interacting protein 1 (Homo sapiens) (UniProt Q5JTV8). Put plainly: compound microarray binding of lysate hLAP1 – cell lysate, small-molecule microarray, COS7 lysate, 635/667 nm fluorescence, primary screen (AID 1116). The note with it: 635 nm fluorescence, higher = more signal.
In assay [20] the target is Alpha-bungarotoxin (Bungarus multicinctus) (UniProt P60615). Put plainly: compounds binding labelled alpha-BTX control protein – biochemical, small-molecule microarray, Alexa647 label, 635/667 nm fluorescence, artefact control for SMM control protein annotation, profiling panel (AID 1117). Particulars: alpha-BTX-A647 binding fluorescence, higher = more signal.

In PubChem BioAssay one finds composite z-score and z-score data, which are given here for five compounds.

Molecules are shown by their SMILES. Calls of active or inactive are those of the source.

Chain of Dickkopf-related protein 1 (Homo sapiens) (O94907 whole entry, looked up): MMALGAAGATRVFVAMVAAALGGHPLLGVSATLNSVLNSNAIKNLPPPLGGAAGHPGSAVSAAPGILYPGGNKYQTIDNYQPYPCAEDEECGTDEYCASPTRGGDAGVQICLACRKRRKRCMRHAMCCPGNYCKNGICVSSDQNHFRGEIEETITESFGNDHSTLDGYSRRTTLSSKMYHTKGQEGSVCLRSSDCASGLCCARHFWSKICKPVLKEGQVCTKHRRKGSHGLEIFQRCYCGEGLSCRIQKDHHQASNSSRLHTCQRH
Chain of Fibroblast growth factor 10 (Homo sapiens) (O15520 whole entry, looked up): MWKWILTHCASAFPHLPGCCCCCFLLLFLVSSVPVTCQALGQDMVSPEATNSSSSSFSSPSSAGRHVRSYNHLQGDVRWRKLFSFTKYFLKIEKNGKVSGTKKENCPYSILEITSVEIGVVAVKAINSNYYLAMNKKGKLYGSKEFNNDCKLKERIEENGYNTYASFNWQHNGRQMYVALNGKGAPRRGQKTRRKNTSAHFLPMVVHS
Chain of Alpha-bungarotoxin (Bungarus multicinctus) (P60615 whole entry, looked up): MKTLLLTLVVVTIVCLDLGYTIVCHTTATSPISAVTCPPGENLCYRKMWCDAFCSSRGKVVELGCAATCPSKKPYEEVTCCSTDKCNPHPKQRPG
Chain of Torsin-1A-interacting protein 1 (Homo sapiens) (Q5JTV8 whole entry, looked up): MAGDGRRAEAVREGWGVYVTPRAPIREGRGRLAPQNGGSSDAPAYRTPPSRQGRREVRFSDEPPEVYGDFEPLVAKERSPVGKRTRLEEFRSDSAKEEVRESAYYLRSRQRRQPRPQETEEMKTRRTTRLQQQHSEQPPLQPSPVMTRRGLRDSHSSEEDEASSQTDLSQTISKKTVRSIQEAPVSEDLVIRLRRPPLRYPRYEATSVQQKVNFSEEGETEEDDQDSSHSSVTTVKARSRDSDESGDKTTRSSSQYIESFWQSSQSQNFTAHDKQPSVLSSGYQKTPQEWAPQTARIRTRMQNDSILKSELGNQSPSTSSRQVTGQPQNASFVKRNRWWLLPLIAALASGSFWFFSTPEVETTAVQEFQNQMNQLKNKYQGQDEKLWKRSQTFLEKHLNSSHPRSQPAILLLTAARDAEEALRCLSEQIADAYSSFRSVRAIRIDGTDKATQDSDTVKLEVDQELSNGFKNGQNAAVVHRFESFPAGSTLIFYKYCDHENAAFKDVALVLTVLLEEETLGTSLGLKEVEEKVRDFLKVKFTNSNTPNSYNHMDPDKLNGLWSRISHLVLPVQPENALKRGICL
Chain of Follistatin-related protein 3 (Homo sapiens) (O95633 whole entry, looked up): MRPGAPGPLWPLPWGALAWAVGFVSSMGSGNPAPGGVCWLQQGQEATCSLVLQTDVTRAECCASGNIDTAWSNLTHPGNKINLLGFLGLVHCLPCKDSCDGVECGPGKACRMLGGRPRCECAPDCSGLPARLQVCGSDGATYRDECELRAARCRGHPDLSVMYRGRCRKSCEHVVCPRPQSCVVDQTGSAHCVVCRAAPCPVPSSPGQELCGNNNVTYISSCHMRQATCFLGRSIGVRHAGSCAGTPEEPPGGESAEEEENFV
Chain of Epidermal growth factor receptor (Homo sapiens) (P00533 whole entry, looked up): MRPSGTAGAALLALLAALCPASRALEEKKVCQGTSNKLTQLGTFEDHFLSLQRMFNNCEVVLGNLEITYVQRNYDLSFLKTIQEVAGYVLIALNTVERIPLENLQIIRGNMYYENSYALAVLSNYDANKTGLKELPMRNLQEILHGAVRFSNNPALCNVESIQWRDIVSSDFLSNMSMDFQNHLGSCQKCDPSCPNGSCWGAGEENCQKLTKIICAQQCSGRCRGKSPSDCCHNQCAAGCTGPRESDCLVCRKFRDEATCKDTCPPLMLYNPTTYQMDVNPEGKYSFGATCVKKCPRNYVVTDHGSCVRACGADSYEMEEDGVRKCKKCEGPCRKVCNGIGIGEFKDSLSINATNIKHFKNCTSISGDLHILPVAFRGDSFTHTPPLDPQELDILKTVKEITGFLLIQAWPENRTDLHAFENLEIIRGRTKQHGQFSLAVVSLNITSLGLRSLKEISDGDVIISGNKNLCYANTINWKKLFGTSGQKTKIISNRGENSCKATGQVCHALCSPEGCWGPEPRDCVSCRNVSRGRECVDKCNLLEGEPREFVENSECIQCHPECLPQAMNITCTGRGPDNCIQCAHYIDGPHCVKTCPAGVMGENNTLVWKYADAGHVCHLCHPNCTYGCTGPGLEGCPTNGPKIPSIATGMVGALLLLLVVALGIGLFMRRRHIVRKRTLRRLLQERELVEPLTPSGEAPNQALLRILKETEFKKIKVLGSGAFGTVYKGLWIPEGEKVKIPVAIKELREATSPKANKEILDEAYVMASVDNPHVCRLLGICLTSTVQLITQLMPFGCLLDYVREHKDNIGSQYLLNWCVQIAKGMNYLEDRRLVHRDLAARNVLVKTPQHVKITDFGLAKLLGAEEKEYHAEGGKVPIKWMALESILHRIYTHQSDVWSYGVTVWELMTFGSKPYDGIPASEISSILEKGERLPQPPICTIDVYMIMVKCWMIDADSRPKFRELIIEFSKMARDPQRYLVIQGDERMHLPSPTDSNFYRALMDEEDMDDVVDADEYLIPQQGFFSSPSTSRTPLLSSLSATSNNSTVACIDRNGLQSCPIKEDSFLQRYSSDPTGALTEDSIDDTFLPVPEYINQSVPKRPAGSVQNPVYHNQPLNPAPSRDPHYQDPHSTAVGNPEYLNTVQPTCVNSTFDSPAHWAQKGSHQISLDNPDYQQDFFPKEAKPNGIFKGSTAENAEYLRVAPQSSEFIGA
Chain of Left-right determination factor 2 (Homo sapiens) (O00292 whole entry, looked up): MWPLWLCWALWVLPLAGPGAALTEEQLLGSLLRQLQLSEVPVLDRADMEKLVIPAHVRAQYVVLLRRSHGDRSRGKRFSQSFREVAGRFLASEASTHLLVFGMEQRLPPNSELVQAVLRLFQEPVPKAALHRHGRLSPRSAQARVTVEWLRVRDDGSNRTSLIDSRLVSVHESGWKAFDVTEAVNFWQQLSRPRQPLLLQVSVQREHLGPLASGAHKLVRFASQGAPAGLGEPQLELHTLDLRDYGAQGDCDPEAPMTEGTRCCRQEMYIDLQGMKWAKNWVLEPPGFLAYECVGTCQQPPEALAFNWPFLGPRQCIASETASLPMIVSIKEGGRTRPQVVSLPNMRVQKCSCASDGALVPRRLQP

Consider `[N-]=[N+]=NCc1ccccc1C[C@]1(C(=O)NCc2ccccc2)N=C(c2ccc(OCCCO)cc2)O[C@H]1c1ccccc1N=[N+]=[N-]`, for which the composite z-score in assay [1] is 1.3; in [2], 0.658; in [3] it was 1.09; in assay [5] it was 0.856; in assay [6], 1.12; in assay [7] it was -0.463. Moreover, the composite z-score is 0.188 in [8]; -0.678 in [9]; -0.222 in [10]; 0.878 in assay [11]; -0.612 in [13]; 1.35 in [14]. In addition, the composite z-score in assay [15] was 0.743; in assay [16], 0.0068; in assay [17], 0.162; in assay [18], -0.716; in [19], 0.855; in assay [20], 0.947. In addition, the z-score was 0.00592 (inactive) in assay [4] and -2.05 in [12].
Regarding `CN(C)CCCNC(=O)[C@@H]1c2ccccc2C(=O)N(Cc2cc(F)cc(C(F)(F)F)c2)[C@H]1c1ccc(CO)cc1`, the composite z-score in assay [1] was 1.75; in assay [2] it was -0.132; in assay [3], 0.17; in assay [5], 0.159; in assay [6], 0.922; in assay [7], 0.368. Also, the composite z-score in assay [8] was -1.1; in assay [9], 0.0959; in assay [10], -0.217; in assay [11], 0.7; in [13], 0.643; in assay [14] it was 0.509. The composite z-score in [15] is 0.0028; in assay [16], -0.103; in assay [17] it was -0.0904; in [18], 1.39; in [19] it was 0.886; in [20] it was -0.0234. The z-score is -1 (inactive) in [4] and -0.734 in assay [12].
On to `C#C[C@@H](CC)O[Si](C#Cc1ccc(Oc2ccccc2)cc1)(C(C)C)C(C)C`, for which the composite z-score was 0.301 in assay [1]; -0.137 in assay [2]; -0.225 in assay [3]; 0.706 in [5]; 0.777 in assay [6]; 0.185 in assay [7]. The composite z-score in assay [8] was 0.773; in [9], 0.125; in assay [10], 0.0324; in assay [11], 1.1; in assay [13], 0.341; in assay [14], -0.0885. Besides, the composite z-score was -0.657 in assay [15]; -0.0963 in assay [16]; -0.0533 in assay [17]; -0.254 in [18]; 0.368 in assay [19]; 0.0826 in assay [20]. The results for the z-score in assay [4] and in assay [12] were -1.17 (inactive) and -0.715, respectively.
Regarding `CCOC(=O)[C@H](Cc1ccccc1)NC(=O)CCC1CC(OC(=O)NCc2ccc3c(c2)OCO3)CC2(CCCC(COC(=O)NCc3cccc(C(F)(F)F)c3)O2)O1` (stereo not given in full), the composite z-score in assay [1] is 0.239; in [2] it was 0.113; in [3], -0.338; in [5] it was 0.984; in assay [6], 0.584; in [7], 0.314. Also, the composite z-score in [8] stood at 1; in [9] it was 0.495; in assay [10], 0.321; in assay [11], 0.547; in [13] it was 0.48; in [14], 0.214. In addition, the composite z-score in assay [15] is -0.286; in assay [16], -0.0792; in assay [17], 0.108; in [18] it was 0.205; in assay [19], 0.251; in assay [20] it was 0.0294. Moreover, the z-score in [4] was -1.18 (inactive); in [12], -1.21.
`CC(=O)OC[C@H]1O[C@H](C#CCCCc2ccccc2)C=C[C@@H]1OC(C)=O`: the composite z-score in assay [1] was 0.829; in [2], -0.194; in [3], -0.33; in assay [5] it was 0.687; in assay [6], -0.0427; in assay [7], 0.0559. The composite z-score is 0.556 in assay [8]; 0.3 in [9]; 1.03 in assay [10]; 0.108 in assay [11]; 0.615 in assay [13]; -0.826 in assay [14]. The composite z-score is -0.794 in assay [15]; -0.118 in assay [16]; -0.0474 in assay [17]; -0.493 in assay [18]; 0.298 in assay [19]; 0.155 in assay [20]. Besides, the z-score in assay [4] was 0.492 (inactive); in [12] it was -2.99.
